Screening data: PubChem, National Center for Advancing Translational Sciences (NCATS)
Compounds with a hit are over-represented: about 21% of the library has one in this group of screens.
NS1 inh – influenza NS1 inhibition | Potency, µM (series often up to 46.1 µM), for inactives: top-dose activity, positive = more growth | 270,000 tested, 0.4% active | AID 2326; calls by dose curve; also: potency is read from the fitted curve at half-maximal effect; actives are rising curves; nearly all actives have a fitted effect of over 50% in size
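Read-out: OD600 growth recovery of NS1-expressing budding yeast. Cells grown overnight at 30C in -URA glucose medium, washed, resuspended and diluted 1:100 in 2% galactose assay medium, pH 6.0. Same strain lacking NS1 served as positive control.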
Pf growth 96h – P. falciparum growth inhibition at 96 hours. P. falciparum luciferase reporter growth, 96 h. Potency, µM (series often up to 28.7 µM), without a hit: at the highest dose activity change, negative = inhibition, most hits filed as inhibitors. 320,000 tested, 6.9% active. AID 504834; also: potency is read from the fitted curve at half-maximal effect; % is scaled to controls: 0 for no effect and ±100 for the full control effect
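Infected RBCs, 2% Hct / 0.05% parasitemia final; luciferase-reporter P. falciparum; cpd 96 h, 37 C, 5% CO2; luciferase detection reagent; luminescence.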
CHX counter – affects cycloheximide protein synthesis inhibition readout, counter-screen. AID 2314. cell reporter, cycloheximide protein synthesis inhibition counterscreen. 300,000 tested, 12% active. max response, %; in the data active = max response mostly above about 13%, no sharp cut-off; inactive = mostly below about 14%; also: read at 38.3 µM for the half of the compounds with a filed dose; 0% is about no effect
FBPA Giardia inh – inhibitors of Giardia lamblia fructose-1,6-bisphosphate aldolase; A8B2U2; purified Giardia FBPA; Potency, µM (series often up to 59.6 µM), for inactives: at the highest dose activity, negative = inhibition, hits mostly inhibitors; 290,000 tested, 0.71% active; AID 2451; also: potency is read from the fitted curve at half-maximal effect; % is scaled to controls: 0 for no effect and ±100 for the full control effect; nearly all actives have a fitted effect of over 55% in size
Target sequence (A8B2U2 whole entry, looked up): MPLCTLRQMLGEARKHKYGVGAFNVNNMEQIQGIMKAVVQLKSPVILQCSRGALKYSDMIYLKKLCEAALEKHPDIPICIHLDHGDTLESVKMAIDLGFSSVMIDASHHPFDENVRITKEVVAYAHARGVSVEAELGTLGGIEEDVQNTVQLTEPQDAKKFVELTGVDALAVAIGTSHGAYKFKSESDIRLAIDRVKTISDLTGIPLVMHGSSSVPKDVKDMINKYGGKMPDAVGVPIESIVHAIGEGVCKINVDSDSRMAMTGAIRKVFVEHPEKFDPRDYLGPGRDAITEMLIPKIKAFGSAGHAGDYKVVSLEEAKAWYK
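Giardia FBPA (40 nM reagent) was preincubated 10 min at RT with compound (up to 57.5 uM final), then substrate plus GAPDH/TPI/NAD/arsenate coupling system with diaphorase/resazurin was added; resorufin fluorescence (525/598 nm) was read after 20 min.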
Pf growth 48h – P. falciparum growth inhibition at 48 hours (one generation); P. falciparum luciferase growth in erythrocytes, 48 h; AID 504832; 310,000 tested, 5.9% active; Potency, µM (doses to about 28.7 µM), for the others: top-dose activity change, negative = inhibition, usual class: inhibitors; also: potency is read from the fitted curve at half-maximal effect; % is scaled to controls: 0 for no effect and ±100 for the full control effect
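A one-generation exposure of luciferase-tagged malaria parasites in RPMI 1640/Albumax erythrocyte culture, 37 C and 5% CO2. Inhibition is inferred from decreased luminescence after adding detection reagent.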
Shiga toxin inh – Shiga toxin inhibition; Vero cells, Shiga toxin protein synthesis inhibition reporter; inhibition, % at 38.7 µM; 290,000 tested, 9.2% active; AID 2315; in the data active = inhibition mostly above about 28%, no sharp cut-off; inactive = mostly below about 43%; also: 0% is about no effect
Active calls of the source: *; i = inactive; ? = inconclusive; / = no result shown; [ ] = dose if it differs, or a comment. Unless noted, calls follow the shape of the dose curve; as a rule, active = well fitted curve in the direction sought with a large enough effect; inconclusive = small, poorly fitted or top-dose-only effect, or another doubt; inactive = no such curve, though single readings can be large; an effect the other way counts as inactive or inconclusive.

SMILES	NS1 inh	Pf growth 96h	CHX counter	FBPA Giardia inh	Pf growth 48h	Shiga toxin inh
CSc1nsc(SCC(=O)Nc2nc3ccc(C)cc3s2)n1	4.6%	92.0%	20.0*	-2.4%	34.4%	34.0
CCOc1ccc(NC(=O)Nc2cccc(C(=O)O)c2)cc1	/	31.4%	-1.1	1.1%	23.5%	-10.9
O=C(c1cc2cc([N+](=O)[O-])ccc2s1)N1CCCCC1	/	138.7%	28.3*	-0.4%	85.2%	35.2
Brc1ccc(CSc2ncnc3nc[nH]c23)cc1	?	-40.7%	15.9*	-1.1%	32.3%	17.6
Cn1c(N)c(C(=O)N/N=C/c2ccccc2)sc1=S	5.0%	-5.4%	-0.6	1.7%	-3.7%	-4.3
CCn1cc(/C=C/C(=O)Nc2ccn(Cc3c(F)c(F)cc(F)c3F)n2)cn1	1.9%	13.1µM*	-2.7	0.2%	?	-6.0
CCCc1cc(NCc2ccccn2)n2c(nc3ccccc32)c1C#N	/	9.3%	6.0	1.7%	1.85µM*	-14.1
O=C(Nc1ccc2oc(-c3ccccc3)nc2c1)c1ccccc1F	6.0%	?	19.8*	-2.4%	135.5%	58.5*
NC1=NC[C@H](c2ccccc2)N1CCCCC1CCCCC1	-3.4%	?	-6.3	5.2%	?	-3.2
CCOC(=O)N1CCC(NC(=O)c2cc(COc3ccccc3SC)on2)CC1	-2.6%	?	26.6*	0.9%	-12.5%	34.6
COc1ccccc1C(=O)NCC(=O)OCC(=O)c1cccc2ccccc12	/	30.4%	/	/	-18.0%	/
O=Cc1ccc(OC2C=CC(C#Cc3ccccc3)OC2CO)cc1 (stereo not given)	/	/	/	-6.6%[12.9 µM]	/	/
C[N+](C)(C)CC/C=C1/c2ccccc2CSc2ccccc21	18.5%	4.15µM*	-2.2	0.7%	9.28µM*	13.7
Cc1cc(-c2ccc(S(=O)(=O)N3CCCCC3)s2)on1	3.2%	?	-3.0	-0.4%	0.3%	-2.3
CC1(C)Cc2ccccc2-c2nnc(SCC(=O)N3CCN(c4ccccc4)CC3)n21	-3.8%	/	1.2	5.2%	-23.2%	-7.2
CCCNS(=O)(=O)c1cccc(C(=O)OCc2cc(=O)oc3cc(OC)ccc23)c1	10.3%	?	19.3*	0.4%	?	61.1
CCOC(=O)N1CCC(NC(=O)c2ccc3c(c2)N(Cc2ccc(F)cc2)CCS3)CC1	23.0%	?	4.0	13.9%	4.65µM*	0.3
COc1ccccc1Nc1nnc(SCc2nnc(-c3cc(OC)c(OC)c(OC)c3)o2)s1	-0.6%	?	-2.3	0.9%	?	22.4
O=C(Nc1cccc(Cl)c1Cl)C1CCN(C(=O)c2cccs2)CC1	3.7%	21.1%	-7.2	-4.0%	9.5%	-4.1
CC(C)C[C@H](NC(=O)[C@@H](N)Cc1ccccc1)C(=O)N[C@@H](Cc1ccccc1)C(=O)N[C@@H](CCC(N)=O)C(=O)N1CCC[C@H]1C(=O)N[C@@H](CCC(N)=O)C(=O)N[C@@H](CCCN=C(N)N)C(=O)N[C@@H](Cc1ccccc1)C(N)=O	/	/	-1.2	3.7%	/	-11.2
O=S(=O)(Nc1c(Br)cc(Br)c2cccnc12)C1CC1	/	/	-5.1	/	/	-3.9
O=C(O)Cn1nnnc1SCC(=O)Nc1ccc(F)cc1F	1.8%	-1.8%	-1.8	5.1%	2.7%	2.7
CCn1cc(CN2CCCC(C(=O)Nc3cccc(-c4cc5ccccc5[nH]4)c3)C2)cn1 (stereo not given)	16.3%	85.7%	8.2	3.2%	10.4µM*	-1.1
O=C(c1c(F)cccc1F)N1CCCC(c2nc(-c3ccc(Cl)cc3)no2)C1 (stereo not given)	-23.6%	?	1.5	8.6%	14.2%	-7.8
CCn1c(C)nc2cc(-c3nc4n(n3)Cc3ccccc3-4)ccc21	-13.9%	0.208µM*	-9.7	-9.0%	0.185µM*	-21.7
SMILES	NS1 inh	Pf growth 96h	CHX counter	FBPA Giardia inh	Pf growth 48h	Shiga toxin inh
CCc1ccc(CN(C)Cc2nc(Cc3ccc(OC)c(OC)c3)no2)nc1	-4.1%	4.9%	-2.5	-22.9%	?	-5.9
O=C(CCN1CCCCC1)N/N=C/c1c[nH]c2ccccc12	6.5%	17.2%	1.9	2.2%	6.0%	28.6
c1ccc2c(-c3nc(-c4ccncc4)no3)cccc2c1	-22.3%	32.2%	21.3*	0.7%	?	63.3*
Cc1c(Br)c(C(F)(F)F)nn1CC(=O)NCCCn1ccnc1	1.1%	7.7%	-2.4	3.1%	-1.9%	-13.4
COc1ccc(N(C(=O)CNC(=O)c2ccco2)C(C(=O)NCC2CCCO2)c2ccc(OC)c(OC)c2)cc1 (stereo not given)	-3.8%	-10.2%	-0.4	-10.1%	-30.3%	9.7
CCOc1ccc(S(=O)(=O)N2CCC(C(=O)Nc3cccc(NC(C)=O)c3)CC2)cc1	-15.2%	10.8%	-7.5	7.5%	-11.0%	-13.0
C/C(=N\NS(=O)(=O)c1ccc([N+](=O)[O-])cc1)c1ccc2c(c1)OCO2	-8.1%	5.86µM*	7.3	-2.5%	40.3%	-8.0
COc1ccccc1-c1cc2nc(C)cc(C)n2n1	-4.3%	60.0%	16.8	-12.7%	44.2%	56.7*
C/C(=N/NS(=O)(=O)c1ccc(C)cc1C)c1ccc2c(c1)OCO2	-8.6%	7.6%	6.1	0.3%	?	13.5
COC(=O)N1CCC2(CC1)CCN(c1ncccn1)CC2	/	/	/	-0.4%	/	/
COc1ccc(-c2sc(NC(C)=O)nc2-c2ccccc2)cc1	12.5%	32.5%	-3.0	-3.8%	20.8%	-4.9
CCCCc1ccc(NC(=O)N2CCNC(=O)C2CC(=O)Nc2ccsc2C(=O)OC)cc1 (stereo not given)	7.5%	10.2%	0.4	-8.0%	-21.5%	-9.4
CC(=O)c1ccc(OCC(O)CN2CCC(C)CC2)cc1 (stereo not given)	-8.1%	?	-0.3	-7.5%	/	11.0
Cc1cccc(NC(=O)c2ccc(-c3ccccc3[N+](=O)[O-])o2)c1	2.3%	34.2%	30.7*	-6.5%	0.0%	61.0*
Cc1cc(N2CCC(C(=O)Nc3ccc(F)cc3)CC2)nc(-c2ccccc2)n1	-39.3%	/	-3.0	0.8%	-15.3%	-12.0
Cc1ccccc1-c1ccnc2[nH]n(-c3ccccc3)c(=O)c12	1.6%	21.3%	-5.3	-14.8%	5.5%[0.00184 µM]	-3.3
c1ccc(-c2ccc(OCCN3CCCC3)cc2)cc1	/	/	32.4*	-0.3%	/	51.9*
CCOC(=O)N1CCN(C(=O)c2cn(CC(C)C)c(=O)c3c2c2ccccc2n3C)CC1	-3.7%	34.2%	-7.3	3.7%	10.4µM*	39.2
Cc1cccc(CC(=O)Nc2sc(C(C)C)cc2C(=O)N2CCOCC2)c1	-2.8%	5.3%	-2.7	/	-23.8%	12.7
CCCOc1cccc(-c2nnc(N)s2)c1	-134.2%	0.6%[5.75 µM]	22.5*	13.4%	44.9%	43.6*
CC(=O)Nc1ccc(S(=O)(=O)N2CCN(S(=O)(=O)c3ccc(F)c(F)c3F)CC2)cc1	0.5%	3.1%	10.3	10.9%	-4.2%	10.3
Clc1ccc2nc(N3CCCCC3)sc2c1	-3.2%	?	38.8*	0.4%	184.2%	81.6*
OCC1(CCOc2ccccc2)CCN(Cc2ccc3c(c2)OCCO3)CC1	-4.9%	11.7µM*	0.8	0.8%	-9.8%	-42.5
S=C(Nc1ccccc1)Nc1ccc(Cl)cc1Cl	10.0%	88.4%	28.7*	?	64.5%	139.5*
